Source: PubChem BioAssay (NCATS)
Inconclusive results are not listed. Active and inactive are the calls of the source. Unless noted, calls follow the shape of the dose curve; as a rule, active = well fitted curve in the direction sought with a large enough effect; inconclusive = small, poorly fitted or top-dose-only effect, or another doubt; inactive = no such curve, though single readings can be large; an effect the other way counts as inactive or inconclusive.

How the values were obtained:
[1] = qHTS for Inhibitors of Plasmodium falciparum (DD2) proliferation (AID 504314);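 also: parasite DNA measured by SYBR Green fluorescence after red cell lysis; plate controls were DMSO vehicle for no effect and artemisinin wells for full effect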; settings: P. falciparum Dd2 in erythrocytes, SYBR Green growth, 72 h; series mostly up to 6.11 µM
In short: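 Fluorescence read-out (ex 485/em 535 nm) of SYBR Green-stained parasite DNA quantifies intraerythrocytic growth. Cultures at 0.3% parasitemia and 2.5% hematocrit were treated for 72 h; data normalized to DMSO and 0.29 uM artemisinin wells.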

[2] = qHTS for Inhibitors of Plasmodium falciparum (GB4) proliferation (AID 504315);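 also: 0% = DMSO vehicle and -100% = 0.29 µM artemisinin control; nearly all actives have a fitted effect of over 50% in size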; settings: P. falciparum GB4 in erythrocytes, SYBR Green DNA, 72 h; series mostly up to 6.7 µM
In short: (§1)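 Erythrocytes infected with P. falciparum line (0.3% parasitemia, 2.5% hematocrit final) incubated with compounds 72 h at 37 °C, 5% CO2; SYBR Green lysis buffer added, fluorescence read next day. Normalized to 0.29 uM artemisinin and DMSO.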

[3] = qHTS for Inhibitors of Plasmodium falciparum (7G8) proliferation (AID 504316);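 also: 0% = DMSO vehicle and -100% = 0.29 µM artemisinin full kill; nearly all actives have a fitted effect of over 65% in size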; settings: P. falciparum 7G8 in erythrocytes, SYBR Green DNA, 72 h; series mostly up to 6.7 µM
In short: as §1

[4] = qHTS for Inhibitors of Plasmodium falciparum (CP250) proliferation (AID 504320);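 also: plate controls were DMSO vehicle for no effect and 0.29 µM artemisinin control for full effect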; settings: P. falciparum CP250 in erythrocytes, SYBR Green DNA, 72 h; series mostly up to 6.7 µM
In short: as §1

[5] = biological target: Atrial natriuretic peptide receptor 1 (Homo sapiens) (UniProt P16066); assay: Natriuretic polypeptide receptor (hNpr1) antagonism - Pilot CMLD screen (AID 1347052; calls by dose curve;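 also: HEK293 cells with hNpr1 stimulated by hNppA peptide at 0.1 nM; cGMP level read as GloSensor luciferase luminescence after agonist stimulation; % is scaled to controls: 0 for no effect and ±100 for the full control effect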); settings: HEK293 hNpr1 GloSensor cGMP luminescence, ANP-stimulated; series mostly up to 9.22 µM
Atrial natriuretic peptide receptor 1 (Homo sapiens), sequence (P16066 whole entry, looked up): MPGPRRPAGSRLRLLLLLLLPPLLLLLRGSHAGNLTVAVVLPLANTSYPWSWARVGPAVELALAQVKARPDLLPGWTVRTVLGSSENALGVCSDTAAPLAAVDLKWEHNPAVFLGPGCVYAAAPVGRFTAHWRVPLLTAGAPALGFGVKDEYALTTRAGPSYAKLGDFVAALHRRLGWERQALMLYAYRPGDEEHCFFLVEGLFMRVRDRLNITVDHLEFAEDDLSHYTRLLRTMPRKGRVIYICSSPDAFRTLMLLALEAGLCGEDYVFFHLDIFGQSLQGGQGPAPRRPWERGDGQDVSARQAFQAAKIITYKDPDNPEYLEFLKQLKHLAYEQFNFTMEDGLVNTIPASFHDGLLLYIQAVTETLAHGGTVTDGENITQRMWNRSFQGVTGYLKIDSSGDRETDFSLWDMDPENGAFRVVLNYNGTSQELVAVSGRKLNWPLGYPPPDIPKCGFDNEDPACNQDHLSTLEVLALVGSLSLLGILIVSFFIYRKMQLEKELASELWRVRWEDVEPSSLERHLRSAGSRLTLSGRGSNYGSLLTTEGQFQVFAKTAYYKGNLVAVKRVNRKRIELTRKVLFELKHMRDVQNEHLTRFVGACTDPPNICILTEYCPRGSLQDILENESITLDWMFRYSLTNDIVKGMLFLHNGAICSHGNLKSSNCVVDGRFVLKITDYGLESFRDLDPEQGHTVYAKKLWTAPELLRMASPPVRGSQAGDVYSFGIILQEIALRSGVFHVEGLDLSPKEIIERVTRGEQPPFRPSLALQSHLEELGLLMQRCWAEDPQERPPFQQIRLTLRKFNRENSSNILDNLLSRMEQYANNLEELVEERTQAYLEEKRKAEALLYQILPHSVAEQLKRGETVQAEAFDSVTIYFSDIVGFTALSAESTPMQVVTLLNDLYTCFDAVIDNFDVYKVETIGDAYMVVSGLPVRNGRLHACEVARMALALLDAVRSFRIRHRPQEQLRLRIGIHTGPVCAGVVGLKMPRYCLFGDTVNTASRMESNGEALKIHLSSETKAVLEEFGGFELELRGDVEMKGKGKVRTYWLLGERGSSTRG

COC(=O)c1cc(C(=O)OC)n2c(C)cc3ccccc3c12
inactive: Potency [1] | Potency [2] | Potency [3] | Potency [4] | Potency [5]

CC(C)C(=O)NC(=O)[C@@H]1CCCN1C(=O)C=Cc1ccccc1
inactive: Potency [1] | Potency [2] | Potency [3] | Potency [4] | Potency [5]

C=CC1=C2C=C(C3CC3)N(CCCOC(C)C)C=C2C(=O)C(C)(OC(=O)c2ccco2)C1=O (stereo not given)
inactive: activity, negative = inhibition [1] 4.15% [at 1.12 µM] | Potency [2] | Potency [3] | Potency [4] | Potency [5]

COc1ccc2c(c1)C(=O)[C@@H](OC(=O)Nc1cc(OC)c(OC)c(OC)c1)[C@H](c1ccc(OC)c(Br)c1)O2
inactive: Potency [1] | Potency [2] | Potency [3] | Potency [4] | Potency [5]

COC(=O)C(c1ccc(OC)c(OC)c1)C1c2ccccc2C=C(C)N1C(=O)OC (stereo not given)
inactive: Potency [1] | Potency [2] | Potency [3] | Potency [4] | Potency [5]

CCN1C(=O)NC(c2cccs2)C(C(C)=O)=C1C (stereo not given)
inactive: Potency [1] | Potency [2] | Potency [3] | Potency [4] | Potency [5]

CCCCc1nc2c(c3c1C[C@H](C)OC3)CN(S(=O)(=O)c1ccc(NC(C)=O)cc1)CC2
inactive: Potency [1] | Potency [2] | Potency [3] | Potency [4] | Potency [5]

Cc1cc(C)c(S(=O)(=O)OC[C@H]2C=CC[C@@H](CCC[C@H]3O[C@H](C(=O)OC(C)C)CC[C@@H]3C)O2)c(C)c1
inactive: Potency [1] | Potency [2] | Potency [3] | Potency [4] | Potency [5]

C=CCOC(=O)N[C@H](C[N+](=O)[O-])c1ccccc1
inactive: Potency [1] | Potency [2] | Potency [3] | Potency [4] | Potency [5]

COCCN1C(=O)NC(c2ccc(Br)cc2)C(C(=O)OC)=C1C (stereo not given)
inactive: Potency [1] | Potency [2] | Potency [3] | Potency [4] | Potency [5]

CCOC(=O)CCN1C(=O)[C@@H]2[C@H]3[C@H](O)[C@H](O)CC(=NNC(=O)OCc4ccc(OC)cc4)[C@@H]3CC[C@H]2C1=O
inactive: Potency [1] | Potency [2] | Potency [3] | Potency [4] | Potency [5]

O=C1[C@@H]2[C@H]3[C@H](O)[C@H](O)CC(=NOC[C@@H](O)COCc4ccco4)[C@H]3CC[C@H]2C(=O)N1C[C@@H]1CCCO1
inactive: Potency [1] | Potency [2] | Potency [3] | Potency [4] | Potency [5]

C[C@H]1[C@H](N=[N+]=[N-])[C@H](O)CCO[C@@H]1c1ccccc1
inactive: Potency [1] | Potency [2] | Potency [3] | Potency [4] | Potency [5]

CCN1C(=O)[C@@H]2[C@H]3[C@H](O)[C@H](O)CC(=NO[C@H](C)c4cn([C@H](CO)Cc5ccccc5)nn4)[C@@H]3CC[C@H]2C1=O
inactive: Potency [1] | Potency [2] | Potency [3] | Potency [4] | Potency [5]

COc1cccc(CO[C@H]2C=C[C@@H](c3ccccc3)O[C@H]2COC(C)=O)c1
inactive: Potency [1] | Potency [2] | Potency [3] | Potency [4] | Potency [5]

CCC(=O)OC1(C)C(=O)C=C2C=C(CCCC(=O)OC)OC=C2C1=O (stereo not given)
inactive: Potency [1] | Potency [2] | Potency [3] | Potency [4] | Potency [5]

COc1ccc(-c2nc(-c3ccccc3)oc2Nc2ccccc2C)cc1
inactive: Potency [1] | Potency [2] | Potency [3] | Potency [4] | Potency [5]

Cc1cc(O)cc(O)c1C(=O)OC1(C)C(=O)C=C2C=C(C=CCO)OC=C2C1=O (stereo not given)
inactive: Potency [1] | Potency [2] | Potency [3] | Potency [4] | Potency [5]

COC(=O)C=P(c1ccccc1)(c1ccccc1)c1ccccc1
inactive: Potency [1] | Potency [2] | Potency [3] | Potency [4] | Potency [5]

O=C(NC(CC1=CCCCC1)c1ccc2c(c1)OCO2)C(F)(F)F (stereo not given)
inactive: Potency [1] | Potency [2] | Potency [3] | Potency [4] | Potency [5]

COC(=O)N1C(c2ccccc2)=Cc2ccccc2C1C1(C(=O)OC)CCCC1=O (stereo not given)
inactive: Potency [1] | Potency [2] | Potency [3] | Potency [4] | Potency [5]

C=CCC12OC3(OC)CC1[C@H](C)[C@@H](c1ccccc1)C2[C@@]3(C)O (stereo not given in full)
inactive: Potency [1] | Potency [2] | Potency [3] | Potency [4] | Potency [5]
